Measured values taken from PubChem BioAssay (NCI).
The panel holds about 83,000 compounds, 20% with a hit somewhere; the sample as a whole holds those more often.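 The test compound was applied at a single concentration to cells in 96-well plates for 48 hours, and percent growth was recorded.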 A number with no mark means an inactive call. Calls of active or inactive are those of the source. The calls were made as follows: active = growth percent below 10; inactive = the rest.

Tests used:
Test in all cases: NCI-60 one-dose screen, 48 h (100 = growth as untreated, 0 = no growth, -100 = all killed)
Conditions in all cases: 10 µM unless noted
[1] = test system: DU-145 prostate
[2] = test system: K-562 leukemia
[3] = test system: MALME-3M melanoma
[4] = test system: MDA-MB-231 breast
[5] = test system: RXF 393 renal
[6] = test system: SF-268 CNS
[7] = test system: SF-295 CNS
[8] = test system: SF-539 CNS
[9] = test system: UACC-257 melanoma
[10] = test system: M14 melanoma
[11] = test system: HCT-15 colon
[12] = test system: HT29 colon
[13] = test system: SNB-75 CNS
[14] = test system: SNB-19 CNS
[15] = test system: U251 CNS
[16] = test system: PC-3 prostate
[17] = test system: SK-MEL-5 melanoma
[18] = test system: UACC-62 melanoma
[19] = test system: LOX IMVI melanoma
[20] = test system: SK-MEL-28 melanoma

| SMILES | growth [1] | growth [2] | growth [3] | growth [4] | growth [5] | growth [6] | growth [7] | growth [8] | growth [9] | growth [10] | growth [11] | growth [12] | growth [13] | growth [14] | growth [15] | growth [16] | growth [17] | growth [18] | growth [19] | growth [20] |
| --- | --- | --- | --- | --- | --- | --- | --- | --- | --- | --- | --- | --- | --- | --- | --- | --- | --- | --- | --- | --- |
| NC1(CO)COC(c2ccccc2)OC1 (stereo not given) | 115% | 89.5% | 109% | 112% | 104% | 110% | 113% | 109% | 98.4% | 118% | 113% | 96.7% | 120% | 111% | 97.5% | 99% | 96.1% | 111% | 107% | 118% |
| CCNc1ccc(-c2nc3ccccc3n3cccc23)cc1 | 86.7% | 67.6% | 92.2% | 55.8% | 87.7% | 83.9% | 69% | 93.5% | 84.9% | 77.9% | 82.5% | 80% | 67.6% | 92.2% | 82.9% | 68.9% | 71.2% | 66.2% | 73.4% | 86.5% |
| COc1ccc(-c2cc(-c3ccccc3)nc(N3CCN(CCNc4ccnc5cc(Cl)ccc45)CC3)n2)cc1 | -33.4% (active) | 0.988% (active) | -87.7% (active) | -82.4% (active) | -34.7% (active) | -15.1% (active) | 82.7% | -40% (active) | -84.5% (active) | -70.9% (active) | -82% (active) | -67.6% (active) | 83.6% | 72.7% | 0.46% (active) | 32.4% | -98.6% (active) | 62.2% | -95.1% (active) | -93.1% (active) |
| COc1ccc(-c2ccc(-c3ccc(C(=N)N)nc3)s2)cc1Cl | -92.5% (active) | -29.8% (active) | 74.1% | -75.1% (active) | 56.8% | -62.8% (active) | -78.4% (active) | -90.6% (active) | 93.5% | -40.6% (active) | -77.4% (active) | 2.52% (active) | 80.5% | -35.8% (active) | -71.7% (active) | -28.3% (active) | 76% | 96.3% | -76.4% (active) | 97.2% |
| [2H]C([2H])([2H])Oc1ccc(F)cc1/C=C/C(=O)/C=C(O)/C=C/c1cc(F)ccc1OC([2H])([2H])[2H] | 95.3% | 84% | 104% | 108% | 103% | 89.8% | 103% | 107% | 89.6% | 85.1% | 79.9% | 98.8% | 94.9% | 91.8% | 76.8% | 93.1% | 92.8% | 80.6% | 85.1% | 116% |
| N[C@H]1CCC[C@@H]1NCCCCN1C(=O)c2cccc3cc([N+](=O)[O-])cc(c23)C1=O | 29.9% | 25.2% | 73% | 39.5% | 44.1% | 36.5% | 66.6% | 38.1% | 72.7% | 76.8% | 63.5% | 14.2% | 46.7% | 46.2% | 42.1% | 40.7% | 70.2% | 72.2% | 22.8% | 93.6% |
| CC1=CCC(OC(=O)C(C)(C)CC(O)(C(C)O)C(O)C2(C)C=CC(Cc3ccc(C(C)C)cc3)(C(C)C)CC2)(C(C)C)CC1 (stereo not given) | 107% | 9.06% (active) | 92.2% | 95.9% | 97.8% | 98.5% | 97.1% | 93.3% | 98.7% | 96.1% | 101% | 103% | 72.5% | 98.2% | 96.7% | 96.8% | 99.6% | 86.3% | -50.6% (active) | 100% |
| C=C(c1ccc(OC)c(/C=C/C(=O)c2ccc3c(c2)OCO3)c1)c1cc(OC)c(OC)c(OC)c1 | 9.67% (active) | 6.89% (active) | 67.2% | 29% | 3.52% (active) | 19.3% | 10.7% | -21.8% (active) | 58.7% | 11.3% | -8.44% (active) | 10.2% | 5.07% (active) | 30.9% | 11% | 26.5% | 0.661% (active) | 2.65% (active) | -51.1% (active) | 11.5% |
| O=C1/C(=C\c2cccc3nccnc23)SC(=S)N1CCc1ccc(O)cc1 | 98.1% | 88.5% | 87.3% | 83.8% | 107% | 97% | 101% | 97.7% | 100% | 96.3% | 101% | 116% | 89% | 94.4% | 107% | 84% | 95% | 76.4% | 94.5% | 99.5% |
| NS(=O)(=O)c1ccc(C(=O)NN2C(=O)c3c(Br)c(Br)c(Br)c(Br)c3C2=O)cc1 | 103% | 102% | 98.7% | 101% | 110% | 95.5% | 98.2% | 96.9% | 100% | 98.9% | 99.5% | 109% | 77.8% | 101% | 98% | 100% | 103% | 99.5% | 95.1% | 109% |
| COC1=C(C)C(=O)N2[C@@H]1[C@H](c1ccccc1)OC21C=CC(=O)C=C1 | 4.7% (active) | 6.14% (active) | -12.3% (active) | 11.9% | -69.2% (active) | 1.71% (active) | 90.3% | -69% (active) | -12.8% (active) | -43.8% (active) | -27.3% (active) | -12.6% (active) | 52.7% | 64.9% | 26.2% | -5.32% (active) | 33% | -55.2% (active) | -61.6% (active) | -14.4% (active) |
| CN(C)c1ccc(-c2nc(-c3ccccc3)c(-c3ccccc3)[nH]2)cc1 | 102% | 65.7% | 107% | 95.3% | 104% | 112% | 88.6% | 102% | 110% | 82.7% | 77.5% | 58.9% | 106% | 106% | 103% | 76.9% | 100% | 97.7% | 88.7% | 103% |
| Cc1ccnc(Nc2ccc([N+](=O)[O-])c(NCCN3CCOCC3)n2)c1 | 10.1% | 6.76% (active) | 89.3% | 42.4% | 70.4% | 31.9% | 35.8% | 6.71% (active) | 86.2% | 24.1% | 8.47% (active) | 10.9% | 56.8% | 58.3% | 23.2% | 12.2% | -3.36% (active) | 37.3% | 22.8% | 72% |
| C/C=C(\C)C(=O)N[C@H]1C(O)C[C@]2(C)C3CC[C@@]4(C)C(CC[C@@H]4C(C)N(C)C)C3CCC2C1O (stereo not given in full) | 74.6% | 0.455% (active) | 17.1% | 65.2% | 81% | 13.6% | 105% | 7.02% (active) | 14.6% | -14.1% (active) | -28.6% (active) | 1.91% (active) | 74.5% | 104% | 52.3% | 45.5% | -41.3% (active) | 62.3% | -26.3% (active) | -7.39% (active) |
| COc1ccc2nc(Cl)c(/C=C3\CC(c4ccccc4)=NN(c4ccccc4)C3=O)cc2c1 | 76.8% | 83.9% | 45.2% | 51.7% | 10.9% | 51.9% | 62.6% | 13.1% | 75.2% | 94.1% | 84.5% | 82.5% | 19.8% | 20.3% | 55.6% | 66.1% | 78.2% | 71.8% | 78.3% | 85.8% |
